This is an account of results in PubChem BioAssay (EPA / NIEHS).

As usually defined, the AC50 is the midpoint of the concentration-response curve, whichever way the signal moves.

Values joined by “and” are separate entries in the source; they are usually repeats but may differ in a detail not shown here. Equal values may be shown once. Results filed as inconclusive are left out. Some compounds were tested as several samples or in several runs, with calls that do not always agree. Active and inactive are the calls of the source. How the source made its calls: active means hit-call score of the fitted dose curve at least 0.9, where 1 is the maximum; inconclusive means response in the unintended direction; inactive means score below 0.9.

Chain of Adenosine receptor A1 (Bos taurus) (P28190 whole entry, looked up): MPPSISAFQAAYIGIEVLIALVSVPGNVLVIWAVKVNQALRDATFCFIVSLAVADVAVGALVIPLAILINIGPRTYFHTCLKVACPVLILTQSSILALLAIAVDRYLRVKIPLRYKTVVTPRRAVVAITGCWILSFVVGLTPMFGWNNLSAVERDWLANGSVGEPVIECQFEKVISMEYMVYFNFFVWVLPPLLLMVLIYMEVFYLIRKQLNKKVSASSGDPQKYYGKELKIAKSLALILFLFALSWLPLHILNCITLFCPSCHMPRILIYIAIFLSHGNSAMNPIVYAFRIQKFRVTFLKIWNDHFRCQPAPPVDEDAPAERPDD
Chain of rat Monoamine Oxidase, MAO-B, Peripheral (MAOBP), Maob (gene 25750) (P19643 whole entry, looked up): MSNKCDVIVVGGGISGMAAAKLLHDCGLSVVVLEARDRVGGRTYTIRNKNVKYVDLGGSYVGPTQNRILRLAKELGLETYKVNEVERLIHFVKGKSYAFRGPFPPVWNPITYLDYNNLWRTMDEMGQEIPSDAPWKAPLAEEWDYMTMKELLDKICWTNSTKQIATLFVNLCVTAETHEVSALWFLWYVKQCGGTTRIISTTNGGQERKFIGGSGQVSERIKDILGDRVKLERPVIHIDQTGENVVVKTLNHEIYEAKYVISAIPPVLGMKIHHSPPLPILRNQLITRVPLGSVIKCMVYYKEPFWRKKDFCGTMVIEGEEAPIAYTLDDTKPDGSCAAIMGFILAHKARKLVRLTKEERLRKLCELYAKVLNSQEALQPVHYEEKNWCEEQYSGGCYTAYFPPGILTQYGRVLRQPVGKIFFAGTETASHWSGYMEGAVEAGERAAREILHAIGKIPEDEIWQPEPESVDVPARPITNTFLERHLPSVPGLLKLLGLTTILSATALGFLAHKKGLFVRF
Chain of guinea pig Leukotriene D4 Receptor (LTD4), CYSLTR1 (gene 100135514) (Q2NNR5 whole entry, looked up): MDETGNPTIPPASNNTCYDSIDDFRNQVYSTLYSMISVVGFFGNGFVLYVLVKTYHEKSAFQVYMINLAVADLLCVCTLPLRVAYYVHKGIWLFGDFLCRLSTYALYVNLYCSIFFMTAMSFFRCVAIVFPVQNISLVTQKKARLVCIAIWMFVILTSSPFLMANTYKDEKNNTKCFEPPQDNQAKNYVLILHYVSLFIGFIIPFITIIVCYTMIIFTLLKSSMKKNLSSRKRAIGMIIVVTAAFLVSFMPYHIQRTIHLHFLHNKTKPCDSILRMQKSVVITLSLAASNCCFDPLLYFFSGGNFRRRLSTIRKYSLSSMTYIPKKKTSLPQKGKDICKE

The first experiment has as its target rat Monoamine Oxidase, MAO-B, Peripheral (MAOBP), Maob (gene 25750) (UniProt P19643). Put plainly: NVS_ENZ_rMAOBP: NovaScreen (NVS) Enzymatic Assay for rat Monoamine Oxidase, MAO-B, Peripheral (MAOBP) (AID 2283242).
Regarding `CNC(=S)S`, the result was inactive.

Take `COC(=O)C=C(C)OP(=O)(OC)OC`: the result was inactive.

For the molecule `CCCCNC(=O)OCC#CI`, the AC50 is 42.4 µM (active).

Take `CN(C)C(=S)SSC(=S)N(C)C`: the molecule was called inactive.

The next experiment concerns rat Monoamine Oxidase, MAO-A, Central (MAOAC), gene 29253. Put plainly: NVS_ENZ_rMAOAC: NovaScreen (NVS) Enzymatic Assay for rat Monoamine Oxidase, MAO-A, Central (MAOAC) (AID 2283243).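 Further: potency refers to inhibition seen as signal drop below DMSO baseline.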 The method in brief:
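Enzyme from rat brain, cell-free radiodetection format. Counts taken at 1.5 h; activity fitted against DMSO baseline, loss of signal marking inhibition. Confirmatory concentration series followed the 25 uM duplicate screen.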
Consider `O=C(Nc1ccccc1)Nc1ccnc(Cl)c1`, for which the AC50 was 25 µM (active).

Turning to `COc1nc(C)nc(NC(=O)NS(=O)(=O)c2ccccc2Cl)n1`, the AC50 is 37.7 µM (active) and the result was inactive.

Consider `COC(=O)c1ccccc1C(=O)OC`, for which the outcome was inactive.

On to `Oc1ccccc1-c1ccccc1`, for which the AC50 is 25 µM (active).

Take `CON(C)C(=O)Nc1ccc(Cl)c(Cl)c1`: the AC50 is 20.5 µM (active) [middle of 4 runs].

On to `CC1COC(Cn2cncn2)(c2ccc(Oc3ccc(Cl)cc3)cc2Cl)O1` (stereo not drawn), for which the AC50 was 1.8 µM (active).

Consider `CCNc1nc(Cl)nc(NC(C)C)n1`, for which the AC50 is 25 µM (active) and 8.22 µM (active); the molecule was classed as inactive.

In the case of `CC1=C(C(=O)Nc2ccccc2)SCCO1`, the AC50 is 17.5 µM (active).

In the case of `Cc1ccc(-c2c(Cl)nc(C#N)n2S(=O)(=O)N(C)C)cc1`, the AC50 was 4.79 µM (active).

Consider `Fc1ccc(Oc2ccnc3cc(Cl)cc(Cl)c23)cc1`, for which the molecule was called inactive.

Another experiment concerns the target Adenosine receptor A1 (Bos taurus) (UniProt P28190). Put plainly: NVS_GPCR_bAdoR_NonSelective: NovaScreen (NVS) G Protein-Coupled Receptor Assay for bovine Adenosine Receptor (AdoR), Non-selective Binding (AID 2283244). The method, then:
NVS_GPCR_bAdoR_NonSelective is a biochemical, single-readout assay that uses extracted gene-proteins from Bovine striatal membranes in a tissue-based cell-free assay. Measurements were taken 1 hour after chemical dosing in a 96-well plate.NVS_GPCR_bAdoR_NonSelective is one of one assay component(s) measured or calculated from the NVS_GPCR_bAdoR_NonSelective assay. It is designed to make measurements of radioligand binding, a form of binding reporter, as detected with scintillation counting signals by Filter-based radiodetection technology.Data from the assay component NVS_GPCR_bAdoR_NonSelective was analyzed into 1 assay endpoint. This assay endpoint, NVS_GPCR_bAdoR_NonSelective, was analyzed in the positive analysis fitting direction relative to DMSO as the negative control and baseline of activity. Using a type of binding reporter, loss-of-signal activity can be used to understand changes in the binding as they relate to the gene ADORA1. Furthermore, this assay endpoint can be referred to as a primary readout, because the performed assay has only produced 1 assay endpoint. To generalize the intended target to other relatable targets, this assay endpoint is annotated to the gpcr intended target family, where the subfamily is rhodopsin-like receptor.
Binding assays used specific radioligands (tritiated, iodinated) with non-radioactive competitive displacement ligands in agonist or antagonist protocols (as indicated) and various reference compounds and inhibitors to titrate specific binding to receptors and transporters. Most enzyme assays (CYPs, kinases, phosphatases, proteases, HDACs) used recombinant protein and specific substrates (fluorescence mostly, some colorimetric and radioactive) and inhibitors, followed by a biochemical separation of substrate and product. All assays for the biochemical HTS were initially run in duplicate at a single concentration (10 uM for CYP450 assays and 25 uM for all others). Assay-chemical combinations meeting a pre-defined threshold (e.g., 30% inhibition and other criteria defined below) were then run in singleton concentration-response format with maximum concentration of 20 uM for CYPs and 50 uM for all others. Each assay was run with positive and negative controls, and concurrent controls on every plate. The follow-up (secondary) screen tested active chemical-pairs in concentration series, as well as a few additional assays not tested in the primary screen, some selected negative inactives, and several cases re-run in the concentration series for confirmatory purposes.
Take `CCCCNC(=O)OCC#CI`: the AC50 is 11.9 µM (active) and the outcome was inactive.

Consider `COc1nc(NC(C)C)nc(NC(C)C)n1`, for which the AC50 was 25 µM (active).

Consider `CCOC(=O)CC(SP(=S)(OC)OC)C(=O)OCC` (stereo not drawn), for which the AC50 was 9.48 µM (active).

As to `CCNc1nc(Cl)nc(NC(C)C)n1`, the AC50 was 8.64 µM (active).

Regarding `CO/C=C(/C(=O)OC)c1ccccc1Oc1cc(Oc2ccccc2C#N)ncn1`, the AC50 was 19.1 µM (active) and 7.23 µM (active).

The next experiment deals with bovine Histamine 1 Receptor (H1), gene 281231. Put plainly: NVS_GPCR_bH1: NovaScreen (NVS) G Protein-Coupled Receptor Assay for bovine Histamine 1 Receptor (H1) (AID 2283246). Put shortly: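 Hits from a 25 uM duplicate primary screen were retested in concentration series (top 50 uM); binding measured as scintillation-counted displacement of radioligand from bovine cerebellar membranes after 1 h, normalised to DMSO.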
Regarding `CNC(=S)S`, the outcome was inactive.

In the case of `CCNc1nc(Cl)nc(NC(C)C)n1`, the call was inactive.

As to `CC(C)Oc1cc(-n2nc(C(C)(C)C)oc2=O)c(Cl)cc1Cl`, the molecule was called inactive.

The next experiment relates to guinea pig Leukotriene B4 Receptor (LTB4), gene 100379538. Description: NVS_GPCR_gLTB4: NovaScreen (NVS) G Protein-Coupled Receptor Assay for guinea pig Leukotriene B4 Receptor (LTB4) (AID 2283247). The method in brief:
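Membranes from guinea pig spleen incubated 2 h with radioligand and compound; bound counts measured by filtration and scintillation. Screened first at 25 uM in duplicate, then actives titrated to a 50 uM top concentration relative to DMSO.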
Take `N#CC(CCc1ccc(Cl)cc1)(Cn1cncn1)c1ccccc1` (stereo not drawn): the molecule was classed as inactive.

Regarding `Cc1ccc(-c2c(Cl)nc(C#N)n2S(=O)(=O)N(C)C)cc1`, the AC50 was 1.93 µM (active).

In the case of `CCCCNC(=O)n1c(NC(=O)OC)nc2ccccc21`, the outcome was inactive.

The target in another experiment is guinea pig Leukotriene D4 Receptor (LTD4), CYSLTR1 (gene 100135514) (UniProt Q2NNR5). Put plainly: NVS_GPCR_gLTD4: NovaScreen (NVS) G Protein-Coupled Receptor Assay for guinea pig Leukotriene D4 Receptor (LTD4) (AID 2283248). The method in brief:
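Guinea pig lung membrane preparation; bound radioligand measured by filter scintillation after 1 h, loss of signal versus DMSO marking displacement. Compounds tested at 25 uM in duplicate, hits retested to max 50 uM.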
On to `CCOc1cc(Oc2ccc(C(F)(F)F)cc2Cl)ccc1[N+](=O)[O-]`, for which the molecule was classed as inactive.

`C=CCC1=C(C)C(OC(=O)C2C(C=C(C)C)C2(C)C)CC1=O` (stereo not drawn): the result was inactive.

Turning to `Cc1ccc(-c2c(Cl)nc(C#N)n2S(=O)(=O)N(C)C)cc1`, the molecule was called inactive.

For `CCON=C(CC)C1=C(O)CC(c2c(C)cc(C)cc2C)CC1=O` (stereo not drawn), the AC50 is 4.89 µM (active).

For `C#CCOS(=O)OC1CCCCC1Oc1ccc(C(C)(C)C)cc1` (stereo not drawn), the result was inactive.
